Data from PubChem BioAssay AID1745853 (National Center for Advancing Translational Sciences (NCATS), 2022).
The whole screen tested about 25,000 compounds, of which about 970 (3.9%) were called active. Another 8% or so got no clear call; they are omitted. The rule behind the calls is not given here. The full list was thinned out, with actives kept by preference.

Experiments:
Assay in all cases: Primary Screen for Target Class Profiling of Small Molecule Inhibitors of Methyltransferases
[1] = target: Catechol O-methyltransferase (Homo sapiens) (UniProt P21964); settings: purified enzyme, MTase-Glo SAH luminescence; activity change, negative = inhibition: at 40 µM, stronger effect = lower value; outcome: 40 uM
Summary of the method: (§1)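 Each enzyme was assayed with SAM and its substrate. SAH formation detected by MTase-Glo luminescence; single-point 40 uM screen[…].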

[2] = target: Glycine N-methyltransferase (Homo sapiens) (UniProt Q14749); settings: purified enzyme, MTase-Glo SAH luminescence; measured here: GNMT inhibition; at 40 µM; stronger effect = lower value
Summary of the method: as §1

[3] = target: Guanidinoacetate N-methyltransferase (Homo sapiens) (UniProt Q14353); settings: purified enzyme, MTase-Glo SAH luminescence; measured here: GAMT inhibition; at 40 µM; stronger effect = lower value
Summary of the method: as §1

[4] = target: Histamine N-methyltransferase (Homo sapiens) (UniProt P50135); settings: purified enzyme, MTase-Glo SAH luminescence; measured here: HNMT inhibition; at 40 µM; stronger effect = lower value
Summary of the method: as §1

[5] = target: Nicotinamide N-methyltransferase (Homo sapiens) (UniProt P40261); settings: purified enzyme, MTase-Glo SAH luminescence; measured here: NNMT inhibition; at 40 µM; stronger effect = lower value
Summary of the method: as §1

[6] = target: Phenylethanolamine N-methyltransferase (Homo sapiens) (UniProt P11086); settings: purified enzyme, MTase-Glo SAH luminescence; measured here: PNMT inhibition; at 40 µM; stronger effect = lower value
Summary of the method: as §1
% is set by controls: 0 for no effect and ±100 for the full control effect.

Sequence of Glycine N-methyltransferase (Homo sapiens) (Q14749 whole entry, looked up): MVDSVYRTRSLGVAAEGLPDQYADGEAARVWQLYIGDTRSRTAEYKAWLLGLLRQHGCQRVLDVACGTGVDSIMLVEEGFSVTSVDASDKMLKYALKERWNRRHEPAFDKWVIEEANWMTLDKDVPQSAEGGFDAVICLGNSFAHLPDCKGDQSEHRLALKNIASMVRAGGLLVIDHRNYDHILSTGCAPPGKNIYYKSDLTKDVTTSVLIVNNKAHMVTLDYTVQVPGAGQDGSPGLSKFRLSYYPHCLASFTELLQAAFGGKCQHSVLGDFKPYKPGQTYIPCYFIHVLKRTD
Sequence of Phenylethanolamine N-methyltransferase (Homo sapiens) (P11086 whole entry, looked up): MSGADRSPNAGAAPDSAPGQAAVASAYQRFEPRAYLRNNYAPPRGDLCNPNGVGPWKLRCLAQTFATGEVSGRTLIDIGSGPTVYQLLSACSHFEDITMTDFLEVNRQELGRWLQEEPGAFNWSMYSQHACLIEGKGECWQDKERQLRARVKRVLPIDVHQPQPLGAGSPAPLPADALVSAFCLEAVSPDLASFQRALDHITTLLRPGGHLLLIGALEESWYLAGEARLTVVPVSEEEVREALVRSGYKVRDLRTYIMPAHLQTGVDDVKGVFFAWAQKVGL
Sequence of Catechol O-methyltransferase (Homo sapiens) (P21964 whole entry, looked up): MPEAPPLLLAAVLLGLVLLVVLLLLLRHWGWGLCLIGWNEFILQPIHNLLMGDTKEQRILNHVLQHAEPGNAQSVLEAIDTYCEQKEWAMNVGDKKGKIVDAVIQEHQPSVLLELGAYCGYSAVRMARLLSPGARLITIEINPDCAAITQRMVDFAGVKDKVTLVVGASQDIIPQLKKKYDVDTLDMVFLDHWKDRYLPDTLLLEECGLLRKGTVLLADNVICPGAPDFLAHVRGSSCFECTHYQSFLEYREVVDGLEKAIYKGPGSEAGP
Sequence of Nicotinamide N-methyltransferase (Homo sapiens) (P40261 whole entry, looked up): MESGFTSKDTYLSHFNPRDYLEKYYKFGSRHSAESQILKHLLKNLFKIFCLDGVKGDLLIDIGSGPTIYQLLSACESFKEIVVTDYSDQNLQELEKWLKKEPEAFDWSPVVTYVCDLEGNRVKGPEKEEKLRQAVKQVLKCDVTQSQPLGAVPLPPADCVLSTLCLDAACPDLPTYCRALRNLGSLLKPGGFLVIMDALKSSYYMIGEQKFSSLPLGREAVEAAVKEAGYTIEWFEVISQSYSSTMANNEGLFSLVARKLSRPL
Sequence of Histamine N-methyltransferase (Homo sapiens) (P50135 whole entry, looked up): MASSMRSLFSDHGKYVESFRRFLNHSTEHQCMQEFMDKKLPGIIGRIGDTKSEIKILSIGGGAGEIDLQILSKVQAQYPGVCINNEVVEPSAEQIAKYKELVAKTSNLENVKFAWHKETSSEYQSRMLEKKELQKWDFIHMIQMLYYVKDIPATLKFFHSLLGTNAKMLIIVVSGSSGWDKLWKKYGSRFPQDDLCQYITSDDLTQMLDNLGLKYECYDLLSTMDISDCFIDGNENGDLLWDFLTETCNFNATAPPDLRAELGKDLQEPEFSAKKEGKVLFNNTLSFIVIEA

Structure (SMILES)	activity change, negative = inhibition [1]	activity change, negative = inhibition [2]	activity change, negative = inhibition [3]	activity change, negative = inhibition [4]	activity change, negative = inhibition [5]	activity change, negative = inhibition [6]	outcome [1]
CCOC(=O)c1cc2n(n1)CC(C)(C(=O)NC1CCCC1)N(c1ccc(C)c(C)c1)C2=O (centres undefined)	1.75% (inactive)	4.07%	4.83%	3.71%	1.82%	2.03%	–
O=c1c2ccccc2n2c(=O)n(Cc3ccccc3)nc2n1Cc1ccc(F)cc1	6.23% (inactive)	9.17%	3.06%	12.4%	6.51%	5.22%	–
O=C(C1CC1)N1CCn2c(nn(-c3ccc(F)cc3)c2=O)C1	-5% (inactive)	-3.41%	-8.31%	-2.04%	-9.2%	-5.36%	–
COc1cc(NC(=O)CSc2nnc3n(CC(C)C)c(=O)c4ccccc4n23)cc(OC)c1	1.19% (inactive)	0.652%	4.16%	4.88%	0.518%	1.8%	–
O=C(CCc1nnc2n(Cc3ccc(Cl)cc3)c(=O)c3ccccc3n12)N1CCN(Cc2ccccc2)CC1	-0.522% (inactive)	-14.1%	0.869%	-6.5%	-18.2%	-7.88%	–
O=C(NCc1ccc(Cl)cc1)c1cc(-c2ccc[nH]2)n[nH]1	-7.05% (inactive)	-26.5%	-7.92%	-7.72%	-8.3%	2.91%	–
CCOc1ccccc1CN1CCC(Cc2nc(-c3cccnc3)n[nH]2)C1 (centres undefined)	-5.67% (active)	-4.21%	-1.54%	-56.9%	-49.4%	-12.9%	–
O=C(NCc1ccc2c(c1)OCO2)c1sc(=S)n2c1[nH]c(=O)c1ccccc12	-20.2% (active)	-52.7%	0%	-2.67%	-35.9%	-28.2%	–
CC(=O)c1cnc2ccc(-c3cc(Cl)c(O)c(Cl)c3)nc2c1NC1CCC(CN(C)C)CC1 (centres undefined)	2.27% (active)	-9.49%	1.31%	-75.4%	-14.2%	0.349%	–
COC[C@H]1NC(=O)CC[C@H]1C(=O)N1CCN(c2cccc(C)c2)CC1	-9.6% (inactive)	-5.9%	-7.51%	-3.65%	-13.6%	-21.5%	–
CC1CCC(Nc2nc3c(-c4cccc(F)c4)nnn3c3ccccc23)CC1 (centres undefined)	-4.07% (inactive)	0.278%	0%	-0.849%	-6.58%	-5.44%	–
CCC(C)(C)NC(=O)c1cccc2c1CCN2C(=O)Nc1ccc(C)cc1	-3.57% (inactive)	-1.49%	-2.95%	1.94%	-7.5%	-2.44%	–
CC1(C(=O)NC2CCCC2)Cn2c(cc3ccccc32)C(=O)N1c1ccc(F)cc1 (centres undefined)	1% (inactive)	0.736%	0%	3.74%	5.9%	0.017%	–
CCCS(=O)(=O)N1CCCC(OCc2noc(C3CCOCC3)n2)C1 (centres undefined)	-3.2% (inactive)	-4.75%	-6.9%	-3.01%	-9.35%	-7.82%	–
Cc1cc(Cl)ccc1OCC(=O)N1CC(CO)C2(CCNCC2)C1 (centres undefined)	2.63% (inactive)	-0.912%	-2.42%	-7.34%	1.44%	4.28%	–
CN1CCCC1Cc1c[nH]c2ccc(CCS(=O)(=O)c3ccccc3)cc12 (centres undefined)	–	-2.16%	–	-89.9%	–	–	active

Structure (SMILES)	activity change, negative = inhibition [1]	activity change, negative = inhibition [2]	activity change, negative = inhibition [3]	activity change, negative = inhibition [4]	activity change, negative = inhibition [5]	activity change, negative = inhibition [6]	outcome [1]
NCCCC(=O)N1CCN(C2CCNCC2)C(=O)C1	-0.26% (inactive)	-0.497%	-3.99%	1.59%	-1.96%	0.025%	–
Cc1cccc(CCNC(=O)c2cc3n(n2)CC(C)(C(=O)NCc2ccccc2)N(C)C3=O)c1 (centres undefined)	0.858% (inactive)	3.01%	0.251%	3.89%	3.49%	1.3%	–
C=C1C(=O)O[C@@H]2[C@H]1CC[C@H](C)[C@]1(CCC(=O)O1)C2(C)O (some centres undefined)	-16.8% (inactive)	0%	7.54%	11.3%	-3.81%	5.47%	–
C[C@@H]1C[C@H]2O[C@@]3(O[C@@H]2C(C)(C)O)C(O)[C@@]2(C)C4CCC5C(C)(C)[C@@H](O[C@H]6OC[C@H](O)[C@@H](O)[C@@H]6O)CC[C@@]56C[C@@]46CC[C@]2(C)C13 (some centres undefined)	-3.8% (inactive)	0%	-1.51%	-4.39%	-13.7%	-0.709%	–
COc1ccc(OC)c(CNC(=O)CCn2ccc3cc(S(=O)(=O)N4CCCCC4)ccc32)c1	-2.28% (inactive)	-4.44%	0.679%	-7.33%	-15%	-3.87%	–
CCCS(=O)(=O)N1CCCC(Cn2c(C)nc3cccnc32)C1 (centres undefined)	-1.28% (active)	-90.9%	-3.03%	-2.37%	-5.85%	-1.53%	–
CCc1ccc(S(=O)(=O)c2nnn3c2nc(N2CCCCC2)c2ccccc23)cc1	3.62% (inactive)	0.777%	0%	6.93%	-3.24%	-1.25%	–
CCOC(=O)c1cc2n(n1)CC(C)(C(=O)NCc1ccc(F)cc1)N(Cc1ccccc1OC)C2=O (centres undefined)	-3.88% (inactive)	-3.75%	3.18%	0.898%	-7.43%	-5.73%	–
Cc1nc2c(c(-c3ccc(O)cc3)n1)CN(C(=O)c1ccccc1C)CCC2	-2.56% (inactive)	-6.74%	-3.52%	-0.862%	-11.6%	-8.96%	–
CC(C)n1c(=O)c2ccc(C(=O)NC3CCCCC3)cc2n2c(=O)n(CC(=O)NC3CCCCC3)nc12	-2.65% (inactive)	-0.578%	-0.047%	2.13%	-1.76%	-1.89%	–
CC(C)c1nccn1CCCNc1nc(-c2ccncc2)nc2c1cnn2C	-44.5% (active)	-59.1%	-50.1%	-86%	-53%	-25.5%	–
Cc1cnc(-c2ccccc2)n1CCNC(=O)CCC1CCCC1	-2.65% (inactive)	-4.13%	-6.61%	-3.82%	-12.7%	-3.43%	–
COCCOc1cc(=O)n2c(c1C(=O)NCc1ccccc1)CCOCC2	-1.21% (inactive)	1.04%	-0.934%	1.39%	-1.22%	1.39%	–
CCC(C)C(=O)OC1C(C)C2(O)C(C=C(CO)CC3(O)C(=O)C(C)=CC32)C2C(C)(C)C12OC(=O)C(C)C (centres undefined)	-2.75% (inactive)	-4.22%	-5.2%	-3.1%	-15.7%	-0.901%	–
CCC[C@H]1CN(C(=O)c2ccc3c(c2)NC(=O)CN3)C[C@@H]1N	-3.16% (inactive)	-3.38%	-8.81%	-2.88%	-6.82%	-2.87%	–
CN1C(=O)c2cc(C(=O)NCCc3cccs3)nn2CC1(C)C(=O)NCc1ccc(F)cc1 (centres undefined)	1.71% (inactive)	3.48%	0%	-2.18%	9.12%	3.02%	–
